Source: PubChem (National Center for Advancing Translational Sciences (NCATS))
HCMV antiviral: qHTS Assay for inhibitors of the human cytomegalovirus (HCMV); HFF cells, HCMV-luciferase reporter, 72 h; hits give low values; activity change, negative = inhibition, % at 57.5 µM; 410,000 tested, 4.5% active; AID 1259415, 2018; in the data active means activity change below about -60%; inconclusive means no clear call, values can overlap the other calls; inactive means above about -39%; further: on the % scale 0 is the no-effect control and ±100 the full control effect
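Inhibition of viral replication was scored as loss of reporter luminescence in HFFs infected with HCMV-luciferase (MOI 1 PFU/cell) for 72 h; compounds tested at 2 doses, normalized to buffer and Salinomycin controls.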
FMDV inh: High Throughput Screening for Foot and Mouth Disease Virus Antivirals; FMDV antiviral cell-based qHTS; Potency, µM (top dose mostly 57.9 µM), for the others: at the top dose activity change, negative = inhibition, hits mostly inhibitors; 410,000 tested, 1.2% active; AID 1159524, 2015; calls by dose curve; tested in HEK293T cells; further: read-out not given here; potency means the concentration at half of the fitted maximal effect; on the % scale 0 is the no-effect control and ±100 the full control effect; nearly all actives have a fitted effect of over 45% in size
SARS PLpro yeast-1: qHTS of Yeast-based Assay for SARS-CoV PLP. S. cerevisiae expressing SARS-CoV PLpro, growth rescue. Potency, µM (titrated, usually from 32.9 µM), inactives show at the highest dose activity, positive = growth rescue, hits mostly activators. 330,000 tested, 0.19% active; calls by dose curve; further: potency means the concentration at half of the fitted maximal effect; 0% is about no effect; nearly all actives have a fitted effect of over 55% in size
LASV entry inh: qHTS for Inhibitors of binding or entry into cells for Lassa Virus; Lassa virus pseudotype entry inhibition, cell reporter; Potency, µM (top dose mostly 37.9 µM), without a hit: at the top dose activity change, negative = inhibition, most hits filed as inhibitors; 300,000 tested, 1.2% active; AID 540256, 2011; calls by dose curve; tested in HEK293 cells; further: potency means the concentration at half of the fitted maximal effect; on the % scale 0 is the no-effect control and ±100 the full control effect; nearly all actives have a fitted effect of over 50% in size
MARV entry inh: qHTS for inhibitors of binding or entry into cells for Marburg Virus | Potency, µM (titrated, usually from 37.8 µM), without a hit: top-dose activity change, negative = inhibition, actives largely listed as inhibitors | 300,000 tested, 1.8% active | Marburg virus pseudotyped entry inhibition, cell reporter; calls by dose curve; tested in HEK293 cells; further: potency means the concentration at half of the fitted maximal effect; on the % scale 0 is the no-effect control and ±100 the full control effect
HCV inh: qHTS Assay for Inhibitors of Hepatitis C Virus (HCV); Huh7.5.1 HCVcc-Cre infection, luciferase reporter, 44 h; Potency, µM (series often up to 41.8 µM), inactives show top-dose activity change, negative = inhibition, most hits filed as inhibitors; 340,000 tested, 3.4% active; active means well fitted inhibition curve with a large enough effect; inconclusive means small, poorly fitted or top-dose-only effect, or another doubt; inactive means no such curve, though single readings can be large or run the other way; further: potency means the concentration at half of the fitted maximal effect; on the % scale 0 is the no-effect control and ±100 the full control effect
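Seed cells (1,000/well) for 4 h; treat with compound and infect with HCVcc-Cre, moi about 0.5. Incubate 44 h, then detect luciferase activity.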
SARS PLpro yeast-2: qHTS of Yeast-based Assay for SARS-CoV PLP: Hit Validation; shares compounds with SARS PLpro yeast-1; yeast expressing SARS-CoV PLpro, growth phenotype rescue; calls only; 1,000 tested, 19% active; call rule not given here
* hit, by the source's call; [ ] = remark or other dose. Hits are enriched below; roughly 8% of the tested compounds scored in any of these assays.

O=C(/C=C1\NC2(CCCC2)Cc2ccccc21)C(=O)N/N=C/c1ccccc1O was read as HCMV antiviral -71*, FMDV inh 4%, SARS PLpro yeast-1 7.9µM*, LASV entry inh 15µM*, MARV entry inh 11µM*, HCV inh inconclusive and SARS PLpro yeast-2 active.
`CCc1ccccc1N(CC)C(=O)c1c(C)oc2ncnc(N3CCOCC3)c12` gave HCMV antiviral -24, FMDV inh -8% and LASV entry inh -1%[46.1 µM].
CCCCN1CC(=O)N2[C@H]3c4ccc(OC)cc4OC[C@@H]3[C@H](c3ccccc3)[C@]2(C)C1=O was read as HCMV antiviral 18, FMDV inh -19%, SARS PLpro yeast-1 inconclusive, HCV inh inconclusive and SARS PLpro yeast-2 inactive.
For CCn1c(SCC(=O)Nc2nc(C)cs2)nnc1-c1ccncc1 the results were HCMV antiviral -3, FMDV inh -6%, SARS PLpro yeast-1 3%, LASV entry inh -1%[46.1 µM], MARV entry inh 18%[46.1 µM] and HCV inh 9%.
`CCc1nnc(NC(=O)c2ccc(S(=O)(=O)N(CC(C)C)CC(C)C)cc2)o1` gave HCMV antiviral -9, FMDV inh 6%, SARS PLpro yeast-1 inconclusive, LASV entry inh inconclusive, MARV entry inh inconclusive, HCV inh 10% and SARS PLpro yeast-2 active.
`CC(=O)c1ccc(N(C(=O)Cn2nnc3ccccc32)C(C(=O)NCc2ccccc2)c2ccccn2)cc1` (centres undefined) gave HCMV antiviral 7, FMDV inh 48%, SARS PLpro yeast-1 18µM*, LASV entry inh -4%, MARV entry inh inconclusive, HCV inh 5% and SARS PLpro yeast-2 inactive.
For C[C@@H]1C[C@H]2[C@@H]3CCC4=CC(=O)C=C[C@]4(C)[C@@]3(F)[C@@H](O)C[C@]2(C)[C@H]1C(=O)CO the results were HCMV antiviral 83, FMDV inh -22%, SARS PLpro yeast-1 10µM*, LASV entry inh -22%, MARV entry inh 0%, HCV inh 5%[8.37 µM] and SARS PLpro yeast-2 inactive.
`CCN(NC(=O)C(O)(c1ccccc1)c1ccccc1)C(=O)c1ccccc1` gave HCMV antiviral -5, FMDV inh 0%, SARS PLpro yeast-1 14µM*, LASV entry inh 0%, MARV entry inh 5%, HCV inh -4% and SARS PLpro yeast-2 inactive.
CCOC(=O)C1CCN(CC(=O)NC(=O)NC2CCCCC2)CC1 was read as HCMV antiviral -23, FMDV inh -10%, SARS PLpro yeast-1 4%, LASV entry inh -3%, MARV entry inh -13% and HCV inh 8%.
Screening O=C(N/N=C/c1c(O)n(Cc2ccc(F)cc2)c(=O)[nH]c1=O)c1ccccc1O returned HCMV antiviral 63, FMDV inh 17%, SARS PLpro yeast-1 11µM*, LASV entry inh -2%, MARV entry inh -24%, HCV inh -3% and SARS PLpro yeast-2 inactive.
Screening c1cc2c(cc1[C@H]1OC[C@H]3[C@@H]1CO[C@H]3c1ccc3c(c1)OCO3)OCO2 returned HCMV antiviral 63, FMDV inh inconclusive, SARS PLpro yeast-1 inconclusive, HCV inh inconclusive and SARS PLpro yeast-2 inactive.
`Cc1cc(NC(=O)CCNS(=O)(=O)c2ccc3c(c2)CCCC(=O)N3)ccc1Br` gave HCMV antiviral -29, FMDV inh 0% and LASV entry inh -12%[46.1 µM].
Screening Cc1ccc(C)c(Cn2c(SCC(=O)N(C)Cc3ccccc3)nc3ccccc32)c1 returned HCMV antiviral -19, FMDV inh -16% and LASV entry inh inconclusive.
For Cc1ccc(C2(c3ccc(C)cc3)CC2C(=O)NCc2cccnc2)cc1 (centres undefined) the results were HCMV antiviral -18, FMDV inh -13%, SARS PLpro yeast-1 0%, LASV entry inh -18%, MARV entry inh 0% and HCV inh inconclusive.
For CC1CCn2c(nc3cc(C(=O)NCc4ccc(OC(C)C)cc4)ccc32)C1 (centres undefined) the results were HCMV antiviral 19, FMDV inh 42% and LASV entry inh 20%[46.1 µM].
Screening CCN(CC(=O)Nc1ccc(NC(C)=O)cc1)C(=O)/C=C/c1c(C)nn(-c2ccc(F)cc2)c1C returned HCMV antiviral 2, FMDV inh -19%, SARS PLpro yeast-1 inconclusive, LASV entry inh inconclusive, MARV entry inh 20%, HCV inh 1% and SARS PLpro yeast-2 inactive.
